Bioassay records deposited in PubChem by Broad Institute.
Shown is part of a subset that was picked to be rich in hits.
BL2 CD40 inh = CD40 pathway inhibition in BL2 cells. BL2 NF-kB luciferase reporter, CD40L-induced, 4 h. 0.94% of 83,000 active. inhibition, % at 10 µM;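 active means mean inhibition of at least 50% with a set share of replicates also reaching that level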
Hits are given with their value; - = inactive; [ ] = dose if it differs, or a comment.

SMILES	BL2 CD40 inh
COC(=O)CCCSc1nccn1-c1ccccc1	-
CC(=NNC(=S)N1CCN(c2ccccn2)CC1)c1nccs1	77.7
C[C@@H]1CCCCO[C@H](CN(C)C(=O)CCCN(C)C)[C@H](C)CN([C@@H](C)CO)C(=O)c2cc(NC(=O)Nc3ccc4c(c3)OCO4)ccc2O1	-
O=C(C[C@@H]1CC[C@H]2[C@@H](COC[C@@H](O)CN2C(=O)c2cnccn2)O1)N1CCN(c2ccccc2)CC1	-
C[C@@H]1CCCCO[C@@H](CN(C)Cc2ccc(Cl)c(Cl)c2)[C@@H](C)CN([C@H](C)CO)C(=O)c2cc(NS(=O)(=O)c3cccs3)ccc2O1	-
C[C@@H]1CN([C@@H](C)CO)C(=O)c2ccccc2-c2ccccc2CO[C@H]1CN(C)S(=O)(=O)c1cn(C)cn1	-
Cc1ccc(-c2nn3c(C)nnc3c3ccccc23)cc1S(=O)(=O)NCc1ccccc1	43.5
C[C@@H]1CN([C@@H](C)CO)C(=O)Cc2cc(NC(=O)C3CC3)ccc2O[C@@H]1CN(C)S(=O)(=O)c1cn(C)cn1	-
C[C@@H](O)CNC(C)(C)CC(=O)N[C@@H]1CCc2ccccc2N(Cc2ccc(-c3ccccc3-c3nn[nH]n3)cc2)C1=O	-
O=S(=O)(c1cccs1)N1CCCCN2[C@H](C1)[C@@H](c1ccc(/C=C/c3ccccc3)cc1)[C@@H]2CO	-
C[C@@H]1CN([C@H](C)CO)S(=O)(=O)c2ccc(-c3ccccc3)cc2O[C@H]1CN(C)S(=O)(=O)c1ccccc1F	-
CNC(=O)C[C@H]1CC[C@H]2[C@@H](COc3ccc(NC(=O)c4ccccc4F)cc3C(=O)N2C)O1	-
Cn1nc(-c2ccc(N3CCOCC3)c(NS(=O)(=O)c3ccccc3)c2)c2ccccc2c1=O	-
O=C(O)c1ccc(Nc2nc3c(s2)CCCC3)cc1	72
COc1ccc(NC(=O)Nc2ccc3c(c2)C(=O)N([C@@H](C)CO)C[C@@H](C)[C@@H](CN(C)Cc2ccc(C(F)(F)F)cc2)OCCCC[C@H](C)O3)cc1	-
Nc1nc2ccccc2n1/N=C/c1ccc2c(c1)OCO2	-
COC(=O)C[C@](O)(CCCC(C)(C)O)C(=O)O[C@@H]1C(OC)=C[C@]23CCCN2CCc2cc4c(cc2[C@H]13)OCO4	92.3[25 µM]
C[C@@H](NC(=O)C[C@H]1C=C[C@@H](NS(=O)(=O)c2cccc(F)c2)[C@H](CO)O1)c1ccccc1	-
COc1nnc(-c2ccc(C)c(S(=O)(=O)NCC3CCCO3)c2)c2ccccc12 (stereo not drawn)	-
CC(C)N(C[C@@H]1N[C@@H](CO)[C@@H]1c1ccccc1)S(=O)(=O)c1ccccc1	-
N#Cc1cccc(-c2ccc3c(c2)[C@@H]2[C@@H](CCN2C(=O)CN2CCOCC2)[C@H](CO)N3)c1	-
COCC(=O)Nc1ccc2c(c1)[C@H]1C[C@@H](CC(=O)N[C@H](C)c3ccccc3)O[C@H](CO)[C@H]1O2	-
Cc1[nH]c2ccccc2c1C(c1ccncc1)N1CCC(C)CC1 (stereo not drawn)	-
O=C(c1ccc(-c2ccc([N+](=O)[O-])cc2)o1)N1CCCC(C(F)(F)F)C1 (stereo not drawn)	60.8
COc1ccc(CNC(=O)COC(=O)c2ccccc2C(=O)c2ccccc2)cc1	-
SMILES	BL2 CD40 inh
Cc1[nH]c2ccccc2c1C1=CC(=O)C=CC1=O	91
COc1ccc(CN(C)C[C@@H]2Oc3ccc(NC(=O)Nc4ccc5c(c4)OCO5)cc3CC(=O)N([C@H](C)CO)C[C@@H]2C)cc1	-
CCCN1CCN(CCCNC(=O)CN2C(=O)COc3ccc(C(C)(C)C)cc32)CC1	-
O=C1/C(=C/c2ccccc2)CN(C(=O)CCN2CCOCC2)C/C1=C\c1ccccc1	92.6
O=C(/C=C/c1ccccc1)CCN1CCOCC1	-
O=C(Nc1ccccc1F)N[C@@H]1CC[C@@H](CCNC(=O)C2CCCC2)O[C@H]1CO	-
CSCCC(NS(=O)(=O)c1ccc(C)cc1)C(=O)Nc1ccc(C)cn1 (stereo not drawn)	-
Cc1cc(=O)n2cn[nH]c2n1	-
C=C1C(=O)OC2CC1C(O)CC(C)=CCCC(C)=CC(O)CC2C (stereo not drawn)	87.1
CC(=O)N1[C@H](CO)[C@H](c2ccccc2)[C@H]1CN(C(=O)c1cccc(F)c1)C(C)C	-
Cc1cc(Br)ccc1SCC(=O)Nc1cccnc1	-
O=S(=O)(Nc1ccc(-c2nc3ccccc3o2)cc1)c1ccccc1	-
COC(=O)C1CCN(C(=O)CN2C(=O)NC(CC(C)C)C2=O)CC1 (stereo not drawn)	-
COC(=O)c1cc(=O)c2ccc(OC)cc2o1	-
O=C1C(=Cc2ccccc2[N+](=O)[O-])Cc2ccccc21	49.5
Cc1cccc(-c2ccc([C@@H]3[C@@H](CO)N4CCCCN(S(=O)(=O)c5ccccc5F)C[C@H]34)cc2)c1	71.1[25 µM]
C[C@@H]1CN([C@H](C)CO)C(=O)c2cc(NC(=O)Nc3ccc(C(F)(F)F)cc3)ccc2O[C@@H](C)CCCCO[C@@H]1CN(C)CC1CCCCC1	-
COc1ccc(-c2cccc(-c3nc(C(=O)O)cc4c3[C@@H](CCO)N([S@](=O)C(C)(C)C)C4)c2)cc1	-
O=C(C1CCCCC1)N1CCCn2c1nc1ccccc12	-
COc1ccc(NC(=O)Nc2cccc3c2O[C@H](CN(C)C(=O)NC2CCCCC2)[C@H](C)CN([C@H](C)CO)C3=O)cc1	-
CN1C(=O)c2cc(NC(=O)Cc3cccs3)ccc2OC[C@H]2O[C@@H](CC(=O)NCCc3ccncc3)CC[C@H]21	-
N#C[C@@H]1[C@@H](c2ccccc2-c2ccccc2)[C@H](CO)N1C(=O)NC1CCCCC1	-
CN(C)C(=O)[C@H]1N[C@H]2c3ccc(-c4ccc(F)cc4)c(=O)n3C[C@H]2[C@@H]1CO	-
Cc1ccc(-n2ccnc(SCC(=O)NCCc3ccccc3)c2=O)cc1F	54
C[C@@H]1CN([C@@H](C)CO)C(=O)c2cc(NC(=O)Nc3ccc(C(F)(F)F)cc3)ccc2O[C@@H](C)CCCCO[C@H]1CN(C)CC1CCCCC1	-
SMILES	BL2 CD40 inh
O=C(COCc1cc(-c2ccc3c(c2)OCO3)on1)N1CCCCC1	-
O=C(C[C@H]1CC[C@H]2[C@@H](COC[C@H](O)CN2S(=O)(=O)c2cccc(Cl)c2)O1)N1CCOCC1	-
CCC(=O)N1[C@@H]2Cn3c(ccc(-c4ccncc4)c3=O)[C@H]1[C@@H](C(=O)N1CCc3ccccc3C1)[C@@H]2CO	-
O=C(Nc1cccc(Cl)c1)N1C[C@@H]2[C@H](c3ccccc31)[C@H](CO)N2Cc1cccnc1	-
Cc1[nH]c2ccccc2c1CC#N	-
CCN(CC)C1=C(Cl)C(=O)C(Cl)C12OCCO2 (stereo not drawn)	-
C[N+](C)(C)CCC(=O)N1C/C(=C/c2ccccc2)C(=O)/C(=C\c2ccccc2)C1	-
Cc1ccc(/C=C2/CNC/C(=C\c3ccc(C)cc3)C2=O)cc1	65.3[25 µM]
